# From PubChem BioAssay AID1117361 (Southern Research Institute, 2015)
# In all, about 3,600 compounds went through this assay and about 900 (25%) were called active. The rule behind the calls is not given here. A selection follows. Entries with a potency or affinity are not part of this list.
# Biological target: Protein Tat (Human immunodeficiency virus type 1 group M subtype B (isolate HXB2)) (UniProt P04608)
# Test: inhibitors of Tat binding to TAR RNA, dose response, counter-screen for Vif-APOBEC3G degradation inhibitor project, biochemical, fluorescence polarization, FAM-labeled TAR RNA (AID 1117361)
# Conditions: outcome: dose series up to 100 µM unless noted; series mostly up to 100 µM
row,SMILES,outcome
1,Cc1cccc(C)c1N1C(=O)C2ON(c3ccccc3)C(c3ccncc3)C2C1=O (stereo not given),inactive
2,Cc1nn(CC(=O)NCc2ccccc2Cl)c(C)c1[N+](=O)[O-],inactive
3,O=C(Nc1cnn(Cc2c(Cl)cccc2Cl)c1)c1ccc([N+](=O)[O-])cc1,inactive
4,CC(C)c1nc2sc3c(NCc4ccco4)ncnc3c2c2c1COC(C)(C)C2,inactive
5,Cc1sc2ncnc(OCC(=O)N3CCN(S(=O)(=O)c4ccc(Cl)cc4)CC3)c2c1C,inactive
6,CCCC(=O)NC1=C(Cl)C(=O)c2ccccc2C1=O,inactive
7,CCC(=O)Nc1cc2c(cc1C(=O)CC)OCCO2,inactive
8,Cc1ccc(S(=O)(=O)Nc2ccc3nc(C)sc3c2)cc1,inactive
9,CC(=O)N1CCN(c2ccc(NCc3ccc4c(c3)OCO4)cc2)CC1,inactive
10,CCOc1ccc(S(=O)(=O)Nc2ccc(S(=O)(=O)N3CCCCC3)cc2)cc1,inactive
11,COc1ccc(N2CCN(C(=O)COc3ccccc3)CC2)cc1,inactive
12,CCN1CCN(c2ccc(NC(=O)Cc3ccccc3)cc2)CC1,inactive
13,Cc1snc(S(=O)(=O)Cc2ccccc2Cl)c1C#N,inactive
14,COc1ccc(/C=C/CN2CCN(Cc3ccccc3)C(CCO)C2)cc1 (stereo not given),inactive
15,CSc1ccccc1NC(=O)c1noc2c1CCC2,inactive
16,CCCCS(=O)(=O)N1CCCC(C(=O)N2CCOCC2)C1 (stereo not given),inactive
17,COc1ccc(C2CC(O)(c3ccccc3)Oc3c(C)ccc(C)c32)cc1 (stereo not given),inactive
18,Cn1c2ccccc2c2ccc3c(c21)C(=O)C=CC3=O,inactive
19,Cc1ccc(CN(C(=O)Cn2nnc3ccccc32)C(C(=O)NCc2ccco2)c2cccs2)cc1 (stereo not given),inactive
20,CCOc1cc(C(C(=O)NCC2CCCO2)N(C(=O)Cn2nnc3ccccc32)c2cccc(OC)c2)ccc1O (stereo not given),inactive
21,CCCCn1c(SCC(=O)Nc2ccc3c(c2)OCCO3)nnc1C(CC)N(C)C (stereo not given),inactive
22,C/C(=N\Nc1ccc2nncn2n1)c1ccc(Br)s1,inactive

row,SMILES,outcome
1,COc1cc(Cc2cnc(N)nc2N)cc(OC)c1OC,inactive
2,O=C1C(C=NC2CC2)=C(O)c2ccccc21,inactive
3,COc1ccc(Cl)cc1N(CC(=O)Nc1ccc2c(c1)OCCO2)S(C)(=O)=O,inactive
4,O=C(CN1CCN(CC(=O)Nc2ccc3c(c2)OCO3)CC1)Nc1ccc(F)cc1,inactive
5,CCn1c(=O)c2cc(C(=O)N(C)c3ccccc3F)sc2c2ccccc21,inactive
6,CCOC(=O)N1CCC(NC(=O)C2CCN(c3nc(-c4ccc(OC)cc4)no3)CC2)CC1,inactive
7,CCOC(=O)C1CCCN(C(=O)c2c(-c3ccccc3Cl)noc2C)C1 (stereo not given),inactive
8,CC(C)Oc1ccc(C(=O)N(Cc2ccco2)C2CCS(=O)(=O)C2)cc1 (stereo not given),inactive
9,CS(=O)(=O)N(CC(=O)NCc1ccc2c(c1)OCO2)Cc1ccccc1,inactive
10,CCOC(=O)C1CCCN(Cc2ccc(O)c(OC)c2)C1 (stereo not given),inactive
11,Cc1oc(-c2ccccc2)nc1C(=O)OCC(=O)NCc1ccc(F)cc1,inactive
12,O=C(CCCc1c[nH]c2ccccc12)NCc1ccc2c(c1)OCO2,inactive
13,O=C(OCC(=O)N1CCN(C(=O)c2ccco2)CC1)c1cc(-c2ccco2)nc2ccccc12,inactive
14,Cc1cc(C(=O)OC2CCOC2=O)c2ccccc2n1 (stereo not given),inactive
15,O=C(CSc1nnc2n(C3CCCCC3)c(=O)c3ccccc3n12)OC1CCCCC1,inactive
16,Cc1cc(Cl)c(S(=O)(=O)NCc2cccnc2)cc1OCC(=O)NC1CCCCC1,inactive
17,O=S(=O)(c1cccs1)n1nnc2ccccc21,inactive
18,COc1cc(-c2nnc(SCc3cc(=O)oc4cc(O)c(O)cc34)o2)cc(OC)c1OC,inactive
19,C=C(c1ccc(OCCO)cc1)c1ccc(OCCO)cc1,inactive
20,CC(=O)N1CCN(c2ccc(NC(=O)COc3ccc(Cl)cc3Cl)cc2)CC1,inactive
21,Cc1nc2ccc(NS(=O)(=O)c3ccc(F)cc3F)cc2s1,inactive
22,CC1(C)C/C(=C(/C#N)C(N)=O)CCO1,inactive

row,SMILES,outcome
1,COc1cc2c(cc1OC)C(C(=O)O)C(c1cc(Br)c(O)c(OC)c1)N(C)C2=O (stereo not given),inactive
2,Cc1sc2ncnc(OCC(=O)NCC3CCCO3)c2c1C (stereo not given),inactive
3,CN(Cc1ccccc1)C(=O)C1CCCN1S(=O)(=O)c1ccc2c(c1)n(C)c(=O)c(=O)n2C (stereo not given),inactive
4,O=C(NCCSCc1ccccc1)c1ccc(C2SCC(=O)N2Cc2ccccc2)cc1 (stereo not given),inactive
5,CCCn1nc(Oc2nc(SC)nc(N(C)C)n2)ccc1=O,inactive
6,COc1ccc2nc(-c3ccccc3)cc(C(=O)OCC(=O)N3CC(C)OC(C)C3)c2c1 (stereo not given),inactive
7,O=C(Nn1cnnc1)c1cc(-c2cccc(Br)c2)nc2ccccc12,inactive
8,CC(C)OP(=O)(OC(C)C)C(O)c1ccc(N(C)C)cc1 (stereo not given),inactive
9,Cc1oc(/N=C/c2cccc3ccccc23)c(C#N)c1C,inactive
10,O=C1C=C(c2c(O)ccc3ccccc23)c2ccccc2C1=O,inactive
11,COc1ccc(CCN2CC(C(=O)NCC(c3ccccc3)N(C)C)CC2=O)cc1OC (stereo not given),inactive
12,COc1cc2c(cc1OC)C(C)N(C(=O)c1cc3n(n1)C(C(F)(F)F)CC(c1ccco1)N3)CC2 (stereo not given),inactive
13,Cc1[nH]c(=O)[nH]c(=O)c1S(=O)(=O)N1CCCC(C(=O)NCCc2ccccc2)C1 (stereo not given),inactive
14,CCC(C)[C@H](NC(=O)N1CCCC1)C(=O)O (stereo not given in full),inactive
15,CCOC(=O)c1[nH]nc(-c2c(O)cc(C)cc2O)c1-c1csc(C)n1,inactive
16,CC(=O)N1CCc2cc(S(=O)(=O)NC(C(=O)NC3CCCc4ccccc43)C(C)C)ccc21 (stereo not given),inactive
17,Cc1nc2ccc(S(=O)(=O)NC(C(=O)N3CCC(C)CC3)C(C)C)cc2s1 (stereo not given),inactive
18,COC(=O)C1CCCN1S(=O)(=O)c1ccc2ccccc2c1 (stereo not given),inactive
19,Cc1ccc(Nc2nc3ccccc3nc2-n2nc(C)cc2C)cc1,inactive
20,COCCn1c(SCC(=O)Nc2cccc(C)n2)nnc1-c1ccco1,inactive
21,CC(C)Cn1c(SCC(=O)Nc2cccnc2Cl)nnc1-c1ccco1,inactive
22,Cc1cc(SCC(=O)Nc2ccccc2C)nc(C)n1,inactive

row,SMILES,outcome
1,Cc1cccc(NC(=O)CSc2nnc(-c3ccccc3C)o2)c1,inactive
2,Cc1c(Cl)cccc1NC(=O)CSc1nnc(C)n1-c1ccccc1,inactive
3,Cc1nc(SCC(=O)Nc2ccnc3ccccc23)n[nH]1,inactive
4,CCC1(C)Cc2c(sc(NC(=O)CCC(=O)O)c2C#N)CO1 (stereo not given),inactive
5,CCCSc1nc2c(cnn2-c2ccc(C)cc2)c(=O)[nH]1,inactive
6,CCCCc1cc(C(=O)Cc2ccccn2)c(O)cc1O,inactive
7,CC(C)NC(=O)c1ccc(COCC(F)(F)C(F)F)cc1,inactive
8,CN(C)CCOCCSc1ccc(Cl)cc1,inactive
9,CC(C)(NO)/C(=N\O)c1ccccc1,inactive
10,Cc1cc(Nc2ccc(Br)cc2)n2nc(C)nc2n1,inactive
11,CCc1cc2c(N3CCCCC3)ncnc2s1,inactive
12,CCOc1ccc(Nc2nc(Cc3nnc(SCC(=O)NCC4CCCO4)n3C)cs2)cc1 (stereo not given),inactive
13,CCOC(=O)c1c(C)[nH]c(C(=O)OCC(=O)N2c3ccccc3CC2C)c1C (stereo not given),inactive
14,S=C(Nc1cccc(Cl)c1)NC1CCCCC1,inactive
15,CC1CCc2[nH]c3ccc(C(=O)N(C)CC(=O)Nc4ccc(F)cc4)cc3c2C1 (stereo not given),inactive
16,Cn1nnc(NC(=O)c2cccc(F)c2)n1,inactive
17,CC(=O)N1CCc2cc(S(=O)(=O)NCCC(=O)Nc3cccc(C)c3C)ccc21,inactive
18,CC(=O)Nc1ccc(NC(=O)CN(c2cccc(C(C)=O)c2)S(C)(=O)=O)cc1,inactive
19,O=C(NNC(=O)c1ccccc1F)c1cccc(-n2cccc2)c1,inactive
20,CC(=O)c1cccc(NC(=O)c2cnn3ccccc23)c1,inactive
21,CCN(CC)C(=O)NCc1c(C)cc(C)cc1C,inactive
22,Cc1ccc(-n2[nH]c(=O)c3cccnc32)cc1,inactive

row,SMILES,outcome
1,O=C(Nc1ccc(Cl)c(-c2nc3ccccc3[nH]2)c1)c1cccnc1,inactive
2,CCCCCCN(C(=O)CCCCCN1C(=O)NC(c2ccc(C(C)(C)C)cc2)C(C(=O)OCc2ccccc2)=C1C)C(C(=O)NCCCC)c1ccc(OCC(=O)OC)c(C(=O)OC)c1 (stereo not given),inactive
3,CCOC(CNC(=O)C(=O)Nc1cc2c3c(c1)CC(=O)N3CCC2)OCC,inactive
4,CCOC(=O)C1CCN(S(=O)(=O)c2cccc(-c3cn4cccc(C)c4n3)c2)CC1,inactive
5,C/C(=N\n1c(C)nc2ccccc2c1=O)c1ccc(C)o1,inactive
6,COc1ccc(C(=O)CSc2n[nH]c(N)n2)cc1,inactive
7,CCOC(=O)c1sc(-c2ccccc2)cc1NC(=O)CSc1nnnn1C,inactive
8,Cc1cc(C(=O)N2CCN(C/C=C/c3ccccc3)CC2)cs1,inactive
9,CC1=C(C(=O)N2CCCCC2)C2(CCC(C)CC2)OC1=O (stereo not given),inactive
10,COc1ccc(NS(=O)(=O)c2cccc(Cl)c2Cl)cc1S(=O)(=O)N1CCCCC1,inactive
11,COc1ccc(OC)c(S(=O)(=O)Nc2cnc3ccccc3c2)c1,inactive
12,COC(=O)CN1C(=O)C(O)=C(C(C)=O)C1c1ccc([N+](=O)[O-])cc1 (stereo not given),inactive
13,CC1(c2ccccc2)NC(=O)N(CC(=O)Nc2cccc(C#N)c2)C1=O (stereo not given),inactive
14,CS(=O)(=O)N1CCC(C(=O)Nc2ccccc2)CC1,inactive
15,O=C(CCc1ccccc1)Nc1ccc2c(c1)OCCO2,inactive
16,COc1ccccc1N(CC(=O)NC(C)C)S(=O)(=O)c1cccs1,inactive
17,O=C(CN1CCCCC1)Nc1nnc(-c2ccccc2)s1,inactive
18,O=C(Nc1cc(Cl)ccn1)C1CCN(S(=O)(=O)c2cccs2)CC1,inactive
19,O=C(Nc1ccncc1)C1CCN(S(=O)(=O)c2c(Cl)cccc2Cl)CC1,inactive
20,CC(C)c1nnc(NC(=O)CCC(=O)NCc2ccco2)s1,inactive
21,CC(=O)C1=C(N2CCCCC2)CCC1=O,inactive
22,Cc1ccc(CNC(=O)CN(c2cccc([N+](=O)[O-])c2)S(C)(=O)=O)cc1,inactive
